MazF activator = activators of E. coli MazEF toxin-antitoxin RNase, primary screen, biochemical, fluorescence, uHTS; Endoribonuclease toxin MazF (Escherichia coli (strain K12)), P0AE70; FAM/BHQ RNA-DNA oligo cleavage fluorescence, 5 h; activation, % at 20 µM; hit rate 0.32% among 350,000; AID 504720, 2011; in the data active means activation above about 50%
Anthrax LF inh2 = Bacillus anthracis LF protease inhibitors, primary screen, biochemical, multiplex microsphere, MLPCN library; Lethal factor (Bacillus anthracis), P15917; multiplex microsphere protease cleavage assay; inhibition, % at 10 µM; hit rate 0.12% among 360,000; further: plate controls were buffer without enzyme for full effect and enzyme alone for no effect
Target sequence (P15917 whole entry, looked up): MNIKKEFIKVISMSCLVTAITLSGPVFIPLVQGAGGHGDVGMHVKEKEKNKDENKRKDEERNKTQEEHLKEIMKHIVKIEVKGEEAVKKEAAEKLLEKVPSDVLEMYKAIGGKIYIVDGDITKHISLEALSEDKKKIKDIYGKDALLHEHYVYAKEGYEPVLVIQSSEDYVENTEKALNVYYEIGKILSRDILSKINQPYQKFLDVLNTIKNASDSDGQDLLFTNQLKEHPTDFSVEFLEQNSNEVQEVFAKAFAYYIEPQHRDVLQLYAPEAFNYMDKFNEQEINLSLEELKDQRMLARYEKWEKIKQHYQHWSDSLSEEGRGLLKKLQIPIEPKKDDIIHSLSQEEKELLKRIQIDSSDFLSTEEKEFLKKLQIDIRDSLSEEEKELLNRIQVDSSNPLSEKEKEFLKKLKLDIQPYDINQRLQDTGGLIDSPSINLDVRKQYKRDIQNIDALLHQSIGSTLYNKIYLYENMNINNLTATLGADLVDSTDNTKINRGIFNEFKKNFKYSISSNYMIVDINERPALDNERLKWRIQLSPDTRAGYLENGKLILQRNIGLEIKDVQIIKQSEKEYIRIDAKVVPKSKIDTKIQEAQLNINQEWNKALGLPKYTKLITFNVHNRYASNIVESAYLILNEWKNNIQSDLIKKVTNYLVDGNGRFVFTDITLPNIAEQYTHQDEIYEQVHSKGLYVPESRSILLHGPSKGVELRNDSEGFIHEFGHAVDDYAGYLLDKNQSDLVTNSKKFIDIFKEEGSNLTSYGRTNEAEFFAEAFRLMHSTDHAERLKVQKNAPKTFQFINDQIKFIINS
Vc quorum ag-1 = inducers of Vibrio cholerae quorum light production without autoinducers, primary screen, BH1578 luxS cqsA deficient, single point | V. cholerae BH1578 lux reporter, luminescence, 6 h | activation, % at 18.7 µM | hit rate 0.16% among 350,000; in the data active means activation mostly above about 9.7%, no sharp cut-off; inconclusive means no clear call, values can overlap the other calls; inactive means mostly below about 3.7%
Autofluor counter = flagged as autofluorescent in microsphere protease counterscreen; compound autofluorescence counterscreen, microsphere flow cytometry; stronger effect = higher value; fluorescence intensity (test concentration not listed); hit rate 3.1% among 360,000; in the data active means fluorescence intensity above about 16000; inconclusive means no clear call, values can overlap the other calls
BoNT-F LC inh = BoNT/F light chain protease inhibitors, primary screen, biochemical, flow cytometry, MLPCN library; AID 588497, 2011; inhibition, % at 10 µM; Botulinum neurotoxin type F light chain protease (Clostridium botulinum); Multiplex microsphere protease cleavage assay; hit rate 0.22% among 360,000; in the data active means inhibition above about 35%, passing the limit was not always enough; inconclusive means no clear call, values can overlap the other calls; further: plate controls were buffer without enzyme for full effect and enzyme alone for no effect
BoNT A protease = BoNT/A light chain protease inhibitors, primary screen, biochemical, flow cytometry, MLPCN library | multiplex microsphere protease substrate cleavage | hit rate 0.17% among 360,000 | inhibition, % at 10 µM; further: plate controls were buffer without enzyme for full effect and enzyme alone for no effect
Vc quorum ag-2 = V. cholerae lux activation without autoinducers – BH1578 luxS cqsA deficient, cherry-pick, plate reader, dose response | activation, % at 50 µM | shares compounds with Vc quorum ag-1 | 620 tested, under 10 active | AID 602243, 2012 | V. cholerae BH1578 lux reporter, luminescence, 6 h; call rule not given here
* = called active by the depositor; i = inactive; ? = inconclusive; · = no result given; + = active, no number. In the library only some 3.9% were active in any assay of this set; here they are far more common. Unless noted, no stated cut-off is given here; in the data, active means inhibition above about 30%; inconclusive means no clear call, values can overlap the other calls; inactive means below that.

SMILES	MazF activator	Anthrax LF inh2	Vc quorum ag-1	Autofluor counter	BoNT-F LC inh	BoNT A protease	Vc quorum ag-2
Cc1cccc2cc(C#N)c(N3CCC(O)CC3)nc12	1.6	0.8	-0.5	4496	-4.1	5.1	·
CCCn1nnnc1NCc1ccc(SC)cc1	10.0	-2.9	·	3169	?	-0.4	i
Cc1ccccc1C(=O)N1CCCC(N2CCN(Cc3ccc4c(c3)OCO4)CC2)C1 (centres undefined)	-1.0	1.9	i	?	-7.1	-3.8	·
CCOc1ccc(Nc2nc3c(c(=O)[nH]2)CCCC3)cc1	9.5	-2.8	144.9*	3197	2.8	0.0	884.7
Cc1ccnc(SC2CC(=O)N(c3ccc(F)cc3)C2=O)n1 (centres undefined)	-3.7	4.0	-0.6	4249	22.8	-2.0	·
Cc1n[nH]c(C)c1S(=O)(=O)N1CCC(C(=O)N2CCn3c2nc2ccccc23)CC1	0.9	-5.1	-1.7	9581	-3.1	-0.9	·
Cc1ccc(S(=O)(=O)NCCC(=O)O)cc1	-0.2	-4.6	33.3*	2659	-20.5	-0.3	0.0
S=c1cn[nH]c2ccccc12	4.7	3.8	i	4112	2.3	1.3	·
C=CCN(c1ccccc1)S(=O)(=O)c1ccc(Cl)c(C(=O)OCC(=O)c2[nH]c(C)c(C(C)=O)c2C)c1	0.3	-0.3	-0.7	9172	-0.6	0.6	·
CCOc1ccc(C(=O)Nc2ccc3c(c2)OCCO3)cc1	13.7	-0.6	-1.8	3700	-4.9	-0.6	·
COc1ccc(-c2noc(N3CCC(C(=O)Nc4cc(OC)c(OC)c(OC)c4)CC3)n2)cc1	-8.6	-1.2	i	5933	-4.6	-1.8	·
CCCNC(=O)OC1CC2CC1[C@H]1CCCCN1C2=O (some centres undefined)	·	-8.7	·	4383	-2.3	0.6	·
O=C(Nc1ccc2nc(-c3ccccc3)[nH]c2c1)c1ccco1	5.0	-3.2	-0.7	3818	-24.0	0.5	·
CCN(Cc1ccncc1)Cc1nc(CC2CC2)no1	-7.9	5.9	-0.1	4634	-3.9	-1.6	·
COc1ccc(C(CNC(=O)c2ccc(-c3cccc(C(F)(F)F)c3)o2)N2CCOCC2)cc1 (centres undefined)	0.3	0.6	14.3	?	27.7	7.8	0.0
Cc1ccc(-c2nc3ccc(Br)cn3c2Cc2ccsc2)cc1	·	10.2	·	5688	-20.3	19.2	·
CCOC(=O)N1CCN(C(=S)NCCOC)CC1	-3.5	-2.9	12.5	18608*	5.6	4.0	0.0
CCN(CC)c1ccc(CNc2nnnn2C)cc1	7.2	-11.4	+	3899	-28.5	-2.3	i
Cc1ccc2nc(SCCC#N)nc(C)c2c1	4.1	1.1	i	4543	12.9	1.0	·
O=C(O)C1C2CCC(C2)C1C(=O)Nc1cc(F)ccc1F (centres undefined)	4.0	-9.7	16.7*	10174	-13.7	-1.3	-0.1
Cc1ccc2c(C(=O)CN3CCC(C(N)=O)CC3)c(C)[nH]c2c1	·	-0.6	-0.7	3462	-18.2	-1.2	·
CCC1(CC)NC(=O)N(CC(=O)OCC(=O)NC(=O)c2ccccc2OC)C1=O	2.8	3.2	14.3	?	7.2	3.0	0.0
CC(C)C[C@H]1COc2cccc(N3CCSCC3)c2S(=O)(=O)N1	·	-4.6	·	5347	-2.8	-0.4	·
COc1ccc(CN2CCCC(C(=O)N3CCCCC3)C2)cc1OC (centres undefined)	5.5	-2.0	1.4	2935	15.7	1.5	·
O=C(NCc1ccc2c(c1)OCO2)C1CCCN1C(=O)Nc1cccc(Cl)c1 (centres undefined)	3.8	-5.7	5.6*	6911	1.9	0.7	0.1
SMILES	MazF activator	Anthrax LF inh2	Vc quorum ag-1	Autofluor counter	BoNT-F LC inh	BoNT A protease	Vc quorum ag-2
COc1cc(C2N(c3ccccn3)C(=O)C3CCCN32)cc(OC)c1OC (centres undefined)	4.4	3.0	25.8*	9917	-3.6	-0.8	0.2
COC(=O)Cn1nc(-c2ccccc2)c2ccccc21	5.7	-3.6	12.5	11394	4.1	1.0	0.0
O=C(Nc1cccc(-c2ccc(N3CCOCC3)nn2)c1)c1ccccc1	11.7	-13.5	i	14924	-63.1	-42.9	·
Cc1nc2ccc(C(=O)OCC(=O)N(C)c3ccccc3)cc2nc1C	-1.6	12.0	14.3	5001	3.8	2.5	0.0
COC(=O)c1ccc2c(c1)N(Cc1ccccc1F)C(=O)c1ccccc1S2=O (centres undefined)	3.0	-2.8	-0.3	4517	-5.5	-0.4	·
CCc1nc2ccc(C(=O)N3CCN(c4ccccc4)CC3)cn2c1N(C)CCCc1ccccc1	·	-5.7	i	2952	1.9	-0.4	·
CC(=O)Nc1ccc(S(=O)(=O)NCCSCc2cccc(Cl)c2)cc1	2.5	1.9	i	2168	3.0	0.2	·
Cc1ccc(S(=O)(=O)NCCC(=O)OCC(=O)N(Cc2ccccc2)C(C)(C)C)cc1C	-3.1	-2.9	12.5	5840	-1.3	0.5	0.2
O=C(O)C1(O)C[C@H](O)C(O)[C@@H](O)C1 (some centres undefined)	3.8	-0.9	-0.2	6130	-1.0	-0.8	·
O=C(Oc1ccc2ccc(OC(=O)N3CCOCC3)cc2c1)N1CCOCC1	2.5	5.6	16.7*	2337	9.3	0.4	11.2
Clc1ncnc2scc(-c3ccccc3)c12	-3.1	-1.8	12.5	10284	-5.5	-0.3	0.1
Cc1cc(C(F)(F)F)c2c(N)c(C(=O)NC3CC3)sc2n1	-1.6	4.8	12.5	5138	2.5	3.8	1.0
COc1ccc(NC(=O)COc2cccc3c2CCNC3=O)cc1	-4.6	-1.1	27.5*	?	9.0	2.6	3.2
CC1CN(C(C)C)C(=S)NC1=O (centres undefined)	-0.7	1.3	·	3728	-4.6	0.3	·
O=C(O)C1CCCN(S(=O)(=O)Cc2ccccc2)C1 (centres undefined)	-4.9	-11.6	i	3611	6.4	1.2	·
Cn1c(Cn2cnc(Cl)c2Cl)nc2ccccc21	8.1	-0.1	16.7*	3219	-2.0	0.9	0.2
COC(C(=O)Nc1ccccc1C(=O)N1CCOCC1)c1ccccc1 (centres undefined)	6.3	2.9	10.8	5603	-1.5	1.9	-0.3
O=C(Oc1ccc(=O)n(-c2ccccc2)n1)c1cccc(Cl)c1	6.1	1.0	25.0*	2106	2.9	0.5	0.3

Assay outcomes: PubChem, several laboratories
